# aSyn UTR act: Activators working through SNCA 5'UTR binding (MLPCN); alpha-synuclein 5'UTR reporter, activators screen; activity score, % (tested at 7.5 µM), hits read low; actives 7.1% (n = 300,000); AID 1814; in the data active = activity score below about -60%
# Numbers without * were called inactive. The list is a sample of the results.
SMILES,aSyn UTR act
CC(C)N1CCc2c(sc(NC(=O)c3ccc4ccccc4c3)c2C(N)=O)C1,-97.0*
O=C(Cc1cnn(-c2ccccc2)c1)c1ccc(O)c(O)c1O,-81.0*
O=C(N/N=C/c1ccc(C(F)(F)F)cc1)c1ccc(O)cc1,-85.1*
COc1ccc(OCc2cc(C(=O)N3CCCC(O)C3)no2)c2ccccc12 (stereo not given),-104.5*
O=C(COc1ccc2c(c1)OCO2)Nc1ccc(Cl)cn1,-141.6*
COc1cc(OC)c(C(=O)O/N=C(\N)c2cccc(C)c2)cc1OC,-67.5*
COc1ccc(C(=O)Nc2nnc(-c3ccccc3)s2)cc1,-189.4*
O=C(CCS(=O)(=O)c1ccccc1)Nc1cccc(-c2nc3ccccc3s2)c1,-134.6*
COc1ccc(CNCCC(c2ccc(OC(C)C)cc2)c2ccccc2OC)cc1 (stereo not given),133.6
Cc1ccc(C)c(NC(=S)c2ccccn2)c1,-113.7*
Cc1ccc(C(=O)N/N=C/c2ccc([N+](=O)[O-])s2)cc1,107.6
COc1cc(/C=C/C(=O)c2cccc([N+](=O)[O-])c2)cc(OC)c1OC,-61.5*
CN1CCN(c2ccc(NC(=O)c3ccc(-c4cccc([N+](=O)[O-])c4)o3)cc2)CC1,-208.4*
CCN(CC)CCNc1nc2cc(OC)c(OC)cc2c2nc(-c3ccccc3)nn12,-72.8*
N=c1c(S(=O)(=O)c2ccc(Br)cc2)cc2c(=O)n3ccccc3nc2n1C1CCCC1,49.9
COCCCOc1ccnc(CS(=O)c2nc3ccccc3[nH]2)c1C (stereo not given),-111.3*
S=C(c1ccc(-c2ccccc2Cl)o1)N1CCOCC1,-137.0*
COc1cc(/C=N/NC(=O)c2ccncc2)ccc1OCC(=O)Nc1ccc(C)c(C)c1,-75.6*
c1ccc(-c2cnnc(N3CCOCC3)n2)cc1,-109.6*
O=c1c2[nH]c3ccc(F)cc3c2ncn1C1CCCCC1,-82.2*
Cc1ccc(NC(=O)NC2=NN(c3ccccc3)C(=O)/C2=C2/CCCN2C)cc1,-62.7*
Fc1ccc(Oc2nc(-c3ccccn3)nc3ccccc23)cc1,-94.6*
CC(=O)c1c(C)[nH]c(C(=O)OCC(=O)N2CCc3ccccc32)c1C,-130.7*
CCc1nnc(NC(=O)c2ncc(Cl)c(Cl)c2Cl)s1,-61.7*
Fc1ccccc1OCCSc1nnnn1-c1ccccc1,-82.9*
SMILES,aSyn UTR act
CCOc1ccc(N/C=C/C(=O)c2ccc3ccccc3c2)c([N+](=O)[O-])c1,-158.5*
O=C(Nc1cccc(Cl)c1)c1ccc2c(=O)n3c(nc2c1)CCCCC3,-216.7*
Cc1ccc(S(=O)(=O)Nc2cccc(-c3ccc(N4CCCCCC4)nn3)c2)cc1C,-117.3*
COc1ccc(C(=O)Nc2cccc3cccnc23)cc1OC,-71.6*
CCCC(=O)N1CCN(c2ccc(NC(=O)c3ccc([N+](=O)[O-])o3)cc2Cl)CC1,-118.0*
O=C(Cc1noc2ccccc12)Nc1ccc(Cl)cc1,-68.5*
CNC(=S)Nc1cccc(-c2cnc3ccccc3n2)c1,-143.8*
COc1ccc(NC(=O)Nc2cccs2)cc1Cl,-166.9*
Cc1nc2ccc(NC(=O)c3ccc4ccccc4n3)cc2s1,-71.1*
COc1ccc(C(=O)Nc2cc(C)on2)c(OC)c1,-141.2*
COCCN1CCN(C(=O)c2cc(COc3cc(C)ccc3C)on2)CC1,-127.0*
Cc1ccc(NC(=O)c2cnccn2)nc1,-77.6*
COc1ccc(-c2cnnc(N/N=C/c3ccc(O)c(O)c3)n2)cc1,-90.2*
CCOc1ccc(N2C(N)=NC(N)=NC2(C)C)cc1,66.2
COc1cc(/C=C2/SC(=S)N(CC3CCCO3)C2=O)ccc1O (stereo not given),-95.2*
CCOC(=O)c1cccc(N/C=C/C(=O)c2ccc(OC)c(OC)c2)c1,-130.3*
CC(=O)c1ccc(NC(=O)/C(Cl)=C/c2ccccc2)cc1,-174.7*
Nc1ccc2oc3ccc(N)cc3c(=O)c2c1,-102.8*
c1ccc(CSc2n[nH]c(-c3ccco3)n2)cc1,-63.7*
O=C(NCC1CCCO1)c1ccc(-c2ccccc2Cl)o1 (stereo not given),-115.3*
COc1cccc(C(=O)/C=C2\Sc3ccccc3N2C)c1,-131.4*
COC(=O)Nc1nc2ccc(Br)cc2s1,-147.6*
COc1ccc(-n2ncc3c(NCc4cccnc4)ncnc32)cc1,-148.8*
COc1cc(C(=O)N=c2sc3c(C)ccc(OC)c3n2C)cc(OC)c1OC,-222.3*
COc1ccc(C(=O)Nc2nccs2)cc1OC,-71.4*
SMILES,aSyn UTR act
Clc1ccc(/C=N/N2CCCCC2)cc1,-102.6*
C/C=C/c1ccc(OCC(=O)Nc2ccncc2)c(OC)c1,-72.0*
Cc1cccc2cc(C#N)c(SCC(=O)N3CC(=O)Nc4ccccc43)nc12,110.3
Cc1cccc(OCc2nc(-c3nonc3N)no2)c1C,-143.6*
O=C(NCc1ccccc1)c1cccc(COc2ccc(Cl)cc2)c1,-162.2*
Cc1ccc(C)c(-c2csc(Nc3ncccn3)n2)c1,-66.3*
CCc1ccc(CNc2ccc3c(c2)ncn3C(C)(C)C)cc1,-156.0*
COc1ccc(Cl)cc1NC(=O)CN(C)CC(=O)Nc1ccccc1N1CCOCC1,111.8
O=C(O)c1ccc(N/N=C/C=C/c2ccccc2)cc1,-124.8*
Nc1ncn([C@H]2C[C@H](O)[C@@H](CO)O2)c(=O)n1,-924.7*
O=C(/C=C/c1ccc(Cl)cc1Cl)c1ccc[nH]1,-138.8*
CN(C)/N=C/c1ccc(N2CCOCC2)cc1,-96.4*
CCOc1ccc(C2C(C(=O)c3ccc(C)o3)=C(O)C(=O)N2c2nc(C)c(C(=O)OC)s2)cc1 (stereo not given),-92.4*
Cn1c(COc2ccccc2)nc2ccccc21,-99.0*
COc1ccc2[nH]c(-c3ccccc3)cc2c1,-139.2*
CS(=O)(=O)N1CCc2cc(C(=O)OCC(=O)c3ccccc3)ccc21,-138.3*
O=c1oc2cc(O)c(Cl)cc2c2ccccc12,-87.5*
CC(=O)Nc1ccc(NC(=O)COc2ccc(Cl)cc2Cl)cc1,-117.3*
COc1nc(C)ccc1-c1noc(-c2ccco2)n1,-124.1*
O=c1c2c3nc4ccccc4nc3n(/N=C/c3ccccn3)c2ncn1-c1ccccc1,-237.6*
Cc1onc(-c2ccccc2)c1C(=O)NC(=S)NNC(=O)c1ccccc1O,62.6
CC(=O)Nc1ccc(OCc2ccc3c(c2)OCO3)cc1,-150.6*
CCC(=O)Nc1cc(C(=O)OCC(=O)c2ccccc2Cl)ccc1C,-167.7*
O=C(NC(=S)N(CCc1ccccc1)CCc1ccccc1)c1ccco1,51.2
c1ccc(OCc2nc3ccccc3s2)cc1,-122.9*
SMILES,aSyn UTR act
Cc1ccc(NC(=O)c2cnccn2)c(Br)c1,-87.3*
Cc1cccc(NC(=O)/C=C/c2cccs2)n1,-108.5*
CSCc1ccc(C(=O)Nc2cccc(C)c2C)cc1,-81.9*
CC(=O)c1sc(Nc2cccc(C)c2)nc1C,-164.9*
CCN(CC)CCn1c2ccccc2c2cnc(N)c(C#N)c21,-655.4*
CCCOc1ccc(/C=C/C(=O)Nc2ccc([N+](=O)[O-])cc2)cc1,68.0
N#Cc1cnc(Nc2nc3ccccc3o2)nc1-c1ccccc1,-72.0*
Cc1cc(C)n(CCc2nc(-c3cc4ccccc4o3)cs2)n1,-112.0*
COCCNC(=O)CSc1nc2ccc(N3CCOCC3)cc2c(=O)n1Cc1ccc(OC)cc1,-79.9*
CCOC(=O)CNC(=O)c1ccc(SCC)cc1,-91.5*
O=C(CSc1nnc(-c2cccc(Cl)c2)o1)Nc1ccc2c(c1)OCCO2,-180.3*
C=CCSc1nnc(NC(=O)C2=COCCO2)s1,-81.7*
CC(=O)Nc1ccc(N/C=C/C(=O)c2ccco2)cc1,-323.0*
Cc1c(NC(=O)c2cc(-n3cnnc3)ccc2Cl)cccc1-c1nc2ccccc2s1,-89.6*
O=C(Nc1nnc(CCc2ccccc2)s1)c1cccc(F)c1,-102.5*
c1ccc(Nc2nc(CSc3ncn[nH]3)cs2)cc1,-134.8*

# Source: PubChem BioAssay
